# Laboratory results reported in PubChem BioAssay (NCI).
# About 79,000 compounds went through this panel and 15% of them were active in at least one assay; those are over-represented in the sample as a whole. A number with no mark means an inactive call. The source made the active and inactive calls. Rule as the data show it: active = growth inhibition above about 70%; inactive = the rest.
# Experiments:
# [1] = NCI Yeast Anticancer Drug Screen. Data for the rad50 strain (AID 155);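 also: 0% = growth of vehicle-only cultures of the same strain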; conditions: S. cerevisiae rad50 strain growth inhibition, active compounds read high
# Procedure, shortened: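 Growth of the mutant yeast was measured after compound exposure and referenced to vehicle-treated cultures.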
# [2] = NCI Yeast Anticancer Drug Screen. Data for the mec2-1 strain (AID 157); conditions: S. cerevisiae mec2-1 strain, active compounds read high
# Procedure, shortened: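 Yeast mec2-1 mutant treated with compound. Readout: growth inhibition vs vehicle controls.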
# [3] = NCI Yeast Anticancer Drug Screen. Data for the sgs1 mgt1 strain (AID 161);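 also: 0% = growth of cultures given vehicle only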; conditions: S. cerevisiae sgs1 mgt1 strain, active compounds read high
# Procedure, shortened: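 Test agents were incubated with a DNA-repair-mutant yeast strain. Growth was then read and compared against vehicle-treated controls.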
# [4] = NCI Yeast Anticancer Drug Screen. Data for the cln2 rad14 strain (AID 165);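 also: 0% = growth equal to vehicle treated cultures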; conditions: S. cerevisiae cln2 rad14 strain, active compounds read high
# Procedure, shortened: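 cln2 rad14 yeast strain; compound exposure; growth inhibition read vs vehicle controls.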
# [5] = NCI Yeast Anticancer Drug Screen. Data for the bub3 strain (AID 167); conditions: S. cerevisiae bub3 mutant strain, active compounds read high
# Procedure, shortened: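 Whole-cell yeast assay. The mutant strain was incubated with compounds, and growth inhibition was determined by comparison with vehicle-treated cells.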
# [6] = NCI Yeast Anticancer Drug Screen. Data for the mlh1 rad18 strain (AID 175); conditions: S. cerevisiae mlh1 rad18 strain growth inhibition, active compounds read high
# Procedure, shortened: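 Yeast w/ defined DNA-repair lesions; compound exposure; growth vs vehicle controls → % inhibition.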
# [7] = at 5.0 µM (retest, dose inferred, filed as 0.5)
# [8] = at 50.0 µM (retest, dose inferred, filed as 5.0)
SMILES,"growth inhibition [1, 7]","growth inhibition [1, 8]",growth inhibition ([1]; at 50.0 µM),"growth inhibition [2, 7]","growth inhibition [2, 8]",growth inhibition ([2]; at 50.0 µM),"growth inhibition [3, 7]","growth inhibition [3, 8]",growth inhibition ([3]; at 50.0 µM),"growth inhibition [4, 7]","growth inhibition [4, 8]",growth inhibition ([4]; at 50.0 µM),"growth inhibition [5, 7]","growth inhibition [5, 8]",growth inhibition ([5]; at 50.0 µM),"growth inhibition [6, 7]","growth inhibition [6, 8]",growth inhibition ([6]; at 50.0 µM)
C#CC(/C=C/Cl)(CC)OC(N)=O (stereo not given),3%,13%,1.8%,4%,5%,11.6%,3%,5%,-2%,6%,-7%,75.8% (active),0%,43%,55.9%,9%,16%,31.2%
COc1cc2c(cc1OC)C(OC)N(C)c1c-2ccc2cc3c(cc12)OCO3 (stereo not given),16%,41%,3.45%,9%,12%,-48%,7%,30%,-22.1%,16%,33%,6.7%,2%,30%,-40%,17%,24%,-21.8%
N=C(N)c1ccc(NN=Nc2cccc3c2Oc2ccccc2O3)cc1,48%,89% (active),80% (active),20%,84% (active),78.1% (active),32%,90% (active),74.6% (active),14%,69%,71% (active),10%,80% (active),83.5% (active),17%,83% (active),70.2% (active)
COC12c3c(C)cc(O)c4c(=O)occ(c34)C(=O)C1C13COC(=O)c4c(O)cc(C)c(c41)C(=O)C2C3OC(C)=O (stereo not given),45%,99% (active),91.4% (active),32%,100% (active),93% (active),69%,99% (active),92.7% (active),63%,100% (active),91.9% (active),71% (active),100% (active),91.1% (active),36%,99% (active),91.9% (active)
COc1cc(C2c3[nH]c4ccccc4c3[C@@H](Nc3ccc(C#N)cc3)[C@H]3COC(=O)N23)cc(OC)c1O (stereo not given in full),19%,95% (active),73.8% (active),21%,91% (active),77.3% (active),-15%,61%,58.8%,-3%,57%,71.4% (active),-23%,70% (active),65.9%,21%,71% (active),50.8%
CN(C)c1ncnc2c1ncn2C1OC(CO)C2NP(=O)(N(CCCl)CCCl)OC21 (stereo not given),1%,80% (active),87.9% (active),-3%,24%,-1.35%,-3%,63%,71.2% (active),8%,5%,13.6%,0%,48%,12.6%,-17%,23%,28.4%
[I][Hg][CH2]C1OCCOC1[CH2][Hg][I] (stereo not given),1%,3%,99.5% (active),-39%,2%,99.7% (active),-1%,2%,99.5% (active),-2%,4%,99.2% (active),-8%,-6%,99.5% (active),-1%,3%,99.2% (active)
Oc1c(O)c(Br)c(Br)c(Br)c1Br,97% (active),98% (active),91.2% (active),99% (active),99% (active),93.5% (active),99% (active),99% (active),93.5% (active),98% (active),99% (active),93% (active),98% (active),98% (active),91.8% (active),98% (active),99% (active),91.8% (active)
CC(C)C1(NC(=O)C2CC3c4cccc5[nH]cc(c45)CC3N(C)C2)OC2(O)C3CCCN3C(=O)C(Cc3ccccc3)N2C1=O (stereo not given),-26%,94% (active),86.2% (active),-2%,96% (active),90.8% (active),-10%,92% (active),86.7% (active),1%,96% (active),84.3% (active),30%,96% (active),86.3% (active),4%,97% (active),83.4% (active)
O=[N+]([O-])c1ccc(SP(=S)(c2ccccc2)c2ccccc2)c([N+](=O)[O-])c1,7%,97% (active),67.3%,17%,98% (active),48.3%,30%,98% (active),88.6% (active),5%,96% (active),83.2% (active),9%,98% (active),48%,28%,99% (active),70.5% (active)
